The record followed here is the supplement of paper PMC10412459.

SMILES strings stand for the structures.

The subject of the assay is K562 SF3B1 K700E vs K562 SF3B1 WT. The assay is described as follows: surviving fraction ratio K562 SF3B1 K700E / K562 SF3B1 WT (each relative to DMSO); higher = less selective killing of SF3B1 K700E cells. As to conditions: 5 days. The method, then: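 Drug-sensitivity screen of an in-house 80-compound library in isogenic K562 SF3B1 K700E versus SF3B1 WT cells. 250 cells/well in 384-well plates were exposed 24 h after seeding to 0.5-1000 nM compound for 5 days, and viability was read by CellTiter-Glo. Surviving fraction is relative to DMSO, and the value is the ratio of surviving fraction in K700E to WT cells; the paper calls ratio <0.6 with P<0.01 selective.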

Regarding `CC(=O)O[C@H]1C(=O)[C@@]2(C)[C@H]([C@H](OC(=O)c3ccccc3)[C@]3(O)C[C@H](OC(=O)[C@H](O)[C@@H](NC(=O)c4ccccc4)c4ccccc4)C(C)=C1C3(C)C)[C@]1(OC(C)=O)CO[C@@H]1C[C@@H]2O` [paclitaxel], the “surviving fraction ratio K562 SF3B1 K700E / K562 SF3B1 WT” value runs as follows: (0.5nM) 0.866; (1nM) 0.99; (5nM) 0.864; (10nM) 1.42; (50nM) 2.44; (100nM) 2.46. The “surviving fraction ratio K562 SF3B1 K700E / K562 SF3B1 WT” value was 3 (500nM) and 2.44 (1000nM).

`Nc1nc(=S)c2[nH]cnc2[nH]1` [6-thioguanine]: the “surviving fraction ratio K562 SF3B1 K700E / K562 SF3B1 WT” value runs as follows: (0.5nM) 0.927; (1nM) 0.836; (5nM) 0.914; (10nM) 0.819; (50nM) 0.78; (100nM) 0.792. Besides, the “surviving fraction ratio K562 SF3B1 K700E / K562 SF3B1 WT” value is, setting by setting: (500nM) 0.828; (1000nM) 0.777.

`CCn1c(C(=O)N(C2CC2)C2CC2)cc2c3c(ncn3C)c(Nc3cc(C)n(C)n3)nc21`: the “surviving fraction ratio K562 SF3B1 K700E / K562 SF3B1 WT” value runs as follows: (0.5nM) 0.923; (1nM) 0.951; (5nM) 1; (10nM) 0.938; (50nM) 0.82; (100nM) 0.801. The “surviving fraction ratio K562 SF3B1 K700E / K562 SF3B1 WT” value (500nM) was found to be 0.844 and the “surviving fraction ratio K562 SF3B1 K700E / K562 SF3B1 WT” value (1000nM) stood at 0.893.

`CC(=O)NCC(=O)N1[C@@H]2CC[C@H]1c1ccc(Nc3ncc(C(F)(F)F)c(NC4CCC4)n3)cc12`: the “surviving fraction ratio K562 SF3B1 K700E / K562 SF3B1 WT” value (0.5nM) was determined as 0.948; the “surviving fraction ratio K562 SF3B1 K700E / K562 SF3B1 WT” value (1nM) turned out to be 1.01; the “surviving fraction ratio K562 SF3B1 K700E / K562 SF3B1 WT” value (5nM) is 0.872; the “surviving fraction ratio K562 SF3B1 K700E / K562 SF3B1 WT” value (10nM) was determined as 0.883; the “surviving fraction ratio K562 SF3B1 K700E / K562 SF3B1 WT” value (50nM) came to 0.549; the “surviving fraction ratio K562 SF3B1 K700E / K562 SF3B1 WT” value (100nM) was found to be 1.05. Besides, the “surviving fraction ratio K562 SF3B1 K700E / K562 SF3B1 WT” value (500nM) amounted to 1.18 and the “surviving fraction ratio K562 SF3B1 K700E / K562 SF3B1 WT” value (1000nM) came to 1.64.

As for `CN(Cc1cnc2nc(N)nc(N)c2n1)c1ccc(C(=O)N[C@@H](CCC(=O)O)C(=O)O)cc1` [methotrexate], the “surviving fraction ratio K562 SF3B1 K700E / K562 SF3B1 WT” value is 0.824 (0.5nM); 0.836 (1nM); 0.971 (5nM); 2.8 (10nM); 3.75 (50nM); 4.08 (100nM). Further, the “surviving fraction ratio K562 SF3B1 K700E / K562 SF3B1 WT” value is, setting by setting: (500nM) 3.5; (1000nM) 3.58.
